Screening results as filed in PubChem.
Most compounds without a hit are left out; they make up all but 5.1% or so of the library.
JMJD2E inh = blocks human JMJD2E demethylase activity; B2RXH2; JMJD2E catalytic domain, FDH-coupled NADH fluorescence (FDH is formaldehyde dehydrogenase); Potency, µM (series often up to 57.1 µM), without a hit: at the top dose activity change, negative = inhibition, usual class: inhibitors; 1.6% of 230,000 active; AID 2147; active means well fitted inhibition curve with a large enough effect, not every such curve was filed as active; inconclusive means small, poorly fitted or top-dose-only effect, or another doubt; inactive means no such curve, though single readings can be large or run the other way;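 further: potency means the concentration at half of the fitted maximal effect; 0% = wells with enzyme and -100% = buffer wells without enzyme; nearly all actives have a fitted effect of over 50% in size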
Tau FP inhib = tau fibrillization inhibition (FP); 0.39% of 280,000 active; P10636; Potency, µM (top dose mostly 57.7 µM), for the others: top-dose activity, negative = inhibition, usual class: inhibitors; K18 P301L tau heparin fibrillization, Alexa594 FP, 6 h; further: potency means the concentration at half of the fitted maximal effect; nearly all actives have a fitted effect of over 55% in size
Target sequence (P10636 561-689 P618L limits assumed): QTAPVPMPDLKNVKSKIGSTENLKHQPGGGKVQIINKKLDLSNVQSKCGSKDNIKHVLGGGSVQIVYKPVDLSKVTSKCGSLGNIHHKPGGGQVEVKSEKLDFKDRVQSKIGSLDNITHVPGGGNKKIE
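FP of Alexa 594-tau after heparin (20 uM) induction. Substrate: human K18 P301L, 15 uM unlabeled, 0.24 uM labeled. Buffer 100 mM sodium acetate pH 7. 6 hr, 37 C.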
Tau ThT inhib = blocks human tau fibril formation measured by thioflavin T; recombinant tau K18 P301L, heparin-induced fibrillization, ThT fluorescence; Potency, µM (titrated, usually from 57.4 µM), for the others: at the highest dose activity, negative = inhibition, usual class: inhibitors; 2.1% of 270,000 active; further: potency means the concentration at half of the fitted maximal effect; nearly all actives have a fitted effect of over 55% in size
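Recombinant human tau K18 fragment […] carrying P301L, 15 uM unlabeled plus 0.24 uM Alexa 594-labeled, was fibrillized with 20 uM heparin in 100 mM sodium acetate pH 7 for 6 hr at 37 C; 30 uM ThT fluorescence read after 1 hr.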
NPSR antag = antagonists of human neuropeptide S receptor cAMP signaling; Potency, µM (doses to about 38.3 µM), for inactives: top-dose activity change, negative = inhibition, actives largely listed as inhibitors; AID 1461; Q6W5P4; 1% of 220,000 active; CHO-NPSR cells, cAMP TR-FRET, antagonist mode; further: potency means the concentration at half of the fitted maximal effect; nearly all actives have a fitted effect of over 50% in size
Target sequence (Q6W5P4 whole entry, looked up): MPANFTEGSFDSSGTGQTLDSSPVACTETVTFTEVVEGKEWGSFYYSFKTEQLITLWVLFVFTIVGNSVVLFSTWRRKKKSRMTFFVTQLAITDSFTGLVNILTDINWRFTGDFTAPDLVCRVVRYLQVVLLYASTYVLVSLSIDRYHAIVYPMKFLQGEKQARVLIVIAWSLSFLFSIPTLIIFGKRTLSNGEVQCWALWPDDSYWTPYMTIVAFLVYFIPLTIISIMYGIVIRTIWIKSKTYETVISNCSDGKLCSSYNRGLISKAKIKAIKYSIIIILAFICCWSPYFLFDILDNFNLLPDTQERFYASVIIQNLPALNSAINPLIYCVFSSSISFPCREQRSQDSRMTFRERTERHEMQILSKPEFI
PNC inhibitor = blocks assembly of the perinucleolar compartment; 3.1% of 140,000 active; AID 2417; PC3M PTB-GFP, PNC prevalence imaging, 16 h; stronger effect = lower value; activity change (PNC), negative = inhibition, % at 10 µM;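 active means readout at or below -70, meaning at least 70% loss of cells showing the perinucleolar compartment, a nuclear body marking cancer cells; inconclusive means readout between -30 and a set limit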;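 further: plate controls were DMSO wells for no effect and camptothecin positive control wells for full effect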
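PC3M cells stably expressing PTB-GFP, 750–1000 cells/well, treated 16 h at 37 °C with compound (23 nl of library stock), in duplicate. After paraformaldehyde fixation and Hoechst stain, imaged at 20x; PNC prevalence scored by image analysis.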
Tau fluor cs = counter-screen for tau fibril formation inhibitors; Potency, µM (top dose mostly 57.7 µM), for inactives: top-dose activity change, negative = decrease; tau K18 P301L (four-repeat tau fragment) Alexa594 fluorescence, heparin fibrillization; 0.93% of 280,000 active; AID 1463; further: potency means the concentration at half of the fitted maximal effect; nearly all actives have a fitted effect of over 55% in size
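Human K18 P301L tau (15 uM unlabeled plus 0.24 uM Alexa 594-labeled, final) in 100 mM sodium acetate pH 7 was mixed with compound and 20 uM heparin and incubated 6 hr at 37 C.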
An asterisk follows results filed as active; u = inconclusive; x = not tested or not shown; [ ] = another dose, or the depositor's remark. Unless noted, the call rests on the fitted dose curve; in most records, active means well fitted curve in the direction sought with a large enough effect; inconclusive means small, poorly fitted or top-dose-only effect, or another doubt; inactive means no such curve, though single readings can be large; an effect the other way counts as inactive or inconclusive. Unless noted, on the % scale 0 is the no-effect control and ±100 the full control effect.

SMILES	JMJD2E inh	Tau FP inhib	Tau ThT inhib	NPSR antag	PNC inhibitor	Tau fluor cs
CC1(C)CC(=O)C(C=Nc2ccc(O)c(N=CC3=C(O)CC(C)(C)CC3=O)c2)=C(O)C1	3.2µM*	u	4µM*	-20%	x	u
Cc1ccc(C(=O)Nc2nc(=O)n(C(=O)c3ccccc3C)s2)cc1	-7%	u	14µM*	-21%[46.1 µM]	1	-23%
CCCCn1cnc2cc(NCc3ccncc3)ccc21	u	0%	-19%	-2%[46.1 µM]	12	-10%
Cc1c(NC(=O)Nc2ccccc2C(F)(F)F)sc2nc3n(c(=O)c12)CCC(C)CC3 (centres undefined)	x	u	-18%	x	x	13µM*[quencher]
Cc1cccc(NC(=O)c2sc(-n3nc(C)c(Cc4ccc5c(c4)OCO5)c3C)nc2C)c1C	x	13%	3%	x	x	4%
c1cncc(CNC2CCCc3ccccc32)c1 (centres undefined)	-1%	7%	10%	4%[46.1 µM]	-83*	12%
COc1ccc2c(c1)Cc1sc(NC(=O)c3ccccc3)nc1-2	u	-8%	u	-15%[46.1 µM]	-13	u
COc1ccc(OCC(=O)Nc2cccc(-c3nc4ccccc4[nH]3)c2)cc1	u	u	u	u	-16	20µM*[quencher]
Cc1nc(-c2cccc(NC(=O)Nc3ccc([N+](=O)[O-])cc3)c2)no1	x	13µM*	u	x	x	8.9µM*[quencher]
COc1ccc(NC(=O)CCc2c(C)nn(-c3ccc(N4CCCCC4)nn3)c2C)cc1Cl	x	8%	u	x	x	-29%
CCN1CCN(Cc2ccc(NC(=O)c3cc(NC(=O)c4cncc(-c5ccc(C#N)cc5)c4)cc(OC)c3)cc2C(F)(F)F)CC1	u	8.9µM*	-1%	-45%	x	u
COc1ccc(Nc2nc(-c3ccccc3)nc3ccccc23)cc1S(=O)(=O)N1CCOCC1	u	25µM*	x	-54%	x	13µM*[quencher]
COc1cccc(NC(=O)Cn2c(=O)n(Cc3ccc(F)cc3)c(=O)c3sc4ccccc4c32)c1	x	u	u	x	x	-9%
Cc1ccc(/C=C\c2nccc3c2[nH]c2ccccc23)cc1	u	-15%	u	-56%	x	11µM*[quencher]
CCN(CC(=O)Nc1c(C(=O)OC)[nH]c2ccc(C)cc12)c1ccc2c(c1)OCO2	-27%	-2%	u	-13%[46.1 µM]	-119*	u
CC1=NN(C(N)=S)C(=O)C1N=Nc1ccc(C)cc1C (centres undefined)	3%	1%	3.2µM*	-9%[46.1 µM]	-14	u
CN(C)C(=S)N=Nc1[nH]c2ccccc2c1O	18%	-23%	16µM*	u	x	-24%
COc1ccc(-c2n[nH]c(C)c2-c2cc(OC)ccc2O)cc1	-10%	-8%	-10%	-9%[46.1 µM]	32	-19%
COCOc1c2c(c(OCOC)c3c(OCOC)cccc13)/C(=N/N[S+](=O)([O-])c1ccc(C)cc1)C1=C2CCCC1	-16%	-2%	-4%	x	x	-13%
CCOC(=O)C1=C(C)c2ccccc2N(C(=O)OC)C1(C)C(=O)OCC (centres undefined)	x	0%[81.3 µM]	u	x	x	-11%[81.3 µM]
CCOC(=O)c1sc2cc([N+](=O)[O-])cc(SCC(=O)OC)c2c1N	-21%	-9%	7.1µM*	-19%[46.1 µM]	14	u
COc1cccc(-c2cc(C(=O)N3C(C)CCCC3C)no2)c1 (centres undefined)	-10%	-2%	-8%	u	-91*	-17%
Cc1ccc(N(Cc2cccs2)C(=O)c2ccc(Br)o2)cc1	x	6%	-9%	x	x	-5%
CCS(=O)(=O)N1CCN(S(=O)(=O)c2ccccc2)CC1	2%	4%	-9%	-11%[46.1 µM]	2	-5%
COC(=O)c1sccc1S(=O)(=O)N1CCN(c2cccc(C)c2C)CC1	x	-8%	-6%	x	x	-17%
CCC(Oc1ccccc1)C(=O)Nc1nnc(S(=O)(=O)N2CCCC2)s1 (centres undefined)	x	-11%	u	x	x	-16%
COc1cc(/C=C2\SC(=S)N(N(C)c3ccccc3)C2=O)ccc1O	-20%	-4%	25µM*	56%	x	25µM*[quencher]
Cc1cc(NC(=O)c2cc3ccccc3o2)cc(C)c1OCC(=O)N1CCOCC1	-4%	12%	-9%	-7%[46.1 µM]	-22	-2%
CN(C)c1ccc(C(=S)NCc2ccco2)cc1	-13%	-15%	10µM*	-8%[46.1 µM]	-17	u
